According to PubChem BioAssay (NCATS):
Results filed as inconclusive are left out. Activity calls are given as the source filed them. The call rests on the fitted dose curve; in most records, active means well fitted curve in the direction sought with a large enough effect; inconclusive means small, poorly fitted or top-dose-only effect, or another doubt; inactive means no such curve, though single readings can be large; an effect the other way counts as inactive or inconclusive.

Experiments:
[1] = biological target: Metallo-beta-lactamase type 2 (Klebsiella pneumoniae) (UniProt C7C422); assay: qHTS to identify inhibitors of the New Delhi Metallo-beta-lactamase (NDM): assay validation screen against the NCATS LOPAC Collection (AID 1794843); conditions: NDM-1 enzyme, nitrocefin hydrolysis, absorbance 485 nm; series mostly up to 38.4 µM;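 further: nitrocefin turnover by NDM-1 measured as 485 nm absorbance at plateau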
Metallo-beta-lactamase type 2 (Klebsiella pneumoniae), sequence (C7C422 whole entry, looked up): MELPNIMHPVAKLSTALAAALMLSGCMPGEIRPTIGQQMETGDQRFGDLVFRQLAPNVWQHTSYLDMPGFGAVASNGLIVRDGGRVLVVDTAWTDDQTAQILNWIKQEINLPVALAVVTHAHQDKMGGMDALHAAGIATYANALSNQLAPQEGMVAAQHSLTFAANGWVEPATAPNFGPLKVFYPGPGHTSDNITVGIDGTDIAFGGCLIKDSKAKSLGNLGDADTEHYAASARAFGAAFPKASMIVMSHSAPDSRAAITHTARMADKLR
Procedure, shortened: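 Enzyme 2 nM final, 50 mM HEPES pH 7.0, 1 uM ZnSO4, 0.01% Tween20; cpds in DMSO, preincub w/ enzyme; + nitrocefin (50 uM stock); A485 at plateau; no-enzyme column as blank.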

[2] = biological target: Glutathione peroxidase 1 (Homo sapiens) (UniProt P07203); assay: Primary qHTS Assay for Inhibitors of Recombinant Selenoprotein Glutathione Peroxidase 1 (GPX1) (AID 1845191); conditions: recombinant GPX1, GR-coupled NADPH fluorescence, 15 min; series mostly up to 48.8 µM; further: nearly all actives have a fitted effect of over 65% in size; further: potency means the concentration at half of the fitted maximal effect
Glutathione peroxidase 1 (Homo sapiens), sequence (P07203 whole entry, looked up): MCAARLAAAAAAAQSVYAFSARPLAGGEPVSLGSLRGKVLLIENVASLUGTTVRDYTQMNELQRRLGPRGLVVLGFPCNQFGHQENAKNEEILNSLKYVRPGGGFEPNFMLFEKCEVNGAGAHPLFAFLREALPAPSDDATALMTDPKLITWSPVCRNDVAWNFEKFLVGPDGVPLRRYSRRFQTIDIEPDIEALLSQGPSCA
Procedure, shortened: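 GPX1 10 nM, GR 100 nM, GSH 1 mM, NADPH 0.5 mM, CHP 0.5 mM (final). 30-min cpd preincubation, RT. Ex340/Em450 read t=0, t=15 min.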

[3] = biological target: Phospholipid hydroperoxide glutathione peroxidase GPX4 (Homo sapiens) (UniProt P36969); assay: Primary qHTS Assay for Inhibitors of Recombinant Selenoprotein Glutathione Peroxidase 4 (GPX4) (AID 1845192); conditions: recombinant GPX4, GR-coupled NADPH fluorescence, 15 min; series mostly up to 50 µM; further: nearly all actives have a fitted effect of over 65% in size
Phospholipid hydroperoxide glutathione peroxidase GPX4 (Homo sapiens), sequence (P36969 whole entry, looked up): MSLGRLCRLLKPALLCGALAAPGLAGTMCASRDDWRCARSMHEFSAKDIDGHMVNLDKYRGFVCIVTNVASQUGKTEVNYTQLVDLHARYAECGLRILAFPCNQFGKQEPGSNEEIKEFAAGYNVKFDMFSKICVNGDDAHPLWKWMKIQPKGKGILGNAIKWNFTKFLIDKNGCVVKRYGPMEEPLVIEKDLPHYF
Procedure, shortened: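 qHTS, GR-coupled: GPX4 200 nM + cpd 30 min RT → GSH 1 mM, NADPH 0.5 mM, GR 100 nM → CHP 0.5 mM start; fluor 340/450 at t0 and t15 min; no-enzyme wells as control.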

[4] = Quantitative High-Throughput drug screen in 47 multiple myeloma cell lines against the NCATS MIPE library collection: FR4_PLB cell viability assay (AID 1918924; further: nearly all actives have a fitted effect of over 35% in size; further: potency means the concentration at half of the fitted maximal effect); conditions: FR4_PLB myeloma cells viability, CellTiter-Glo ATP, 48 h; series mostly up to 45.8 µM
Procedure, shortened: (§1)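 qHTS of the MIPE 4.0 collection: 500 myeloma cells/well, 48 h drug exposure at 37C in 5% CO2, then CellTiter-Glo for 5 min at room temperature before luminescence reading.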

[5] = Quantitative High-Throughput drug screen in 47 multiple myeloma cell lines against the NCATS MIPE library collection: Delta47_JCRB cell viability assay (AID 1918925; further: nearly all actives have a fitted effect of over 45% in size; further: potency means the concentration at half of the fitted maximal effect); conditions: Delta47 myeloma viability, CellTiter-Glo ATP, 48 h; series mostly up to 45.8 µM
Procedure, shortened: (§2)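 Approved and investigational drugs from MIPE 4.0 were added by pin tool to 500 cells per well. After 48 hours at 37C, ATP-based CellTiter-Glo luminescence indicated remaining viability.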

[6] = Quantitative High-Throughput drug screen in 47 multiple myeloma cell lines against the NCATS MIPE library collection: EJM_DSMZ cell viability assay (AID 1918926; further: nearly all actives have a fitted effect of over 30% in size; further: potency means the concentration at half of the fitted maximal effect); conditions: EJM myeloma cell viability, CellTiter-Glo ATP, 48 h; series mostly up to 45.8 µM
Procedure, shortened: as §2

[7] = Quantitative High-Throughput drug screen in 47 multiple myeloma cell lines against the NCATS MIPE library collection: AMO1_DSMZ cell viability assay (AID 1918927; further: nearly all actives have a fitted effect of over 30% in size; further: potency means the concentration at half of the fitted maximal effect); conditions: AMO1 myeloma cells viability, CellTiter-Glo ATP luminescence, 48 h; series mostly up to 45.8 µM
Procedure, shortened: as §2

[8] = Quantitative High-Throughput drug screen in 47 multiple myeloma cell lines against the NCATS MIPE library collection: ARD_JJKsccE7 cell viability assay (AID 1918929; further: potency means the concentration at half of the fitted maximal effect); conditions: ARD myeloma cell line viability, CellTiter-Glo, 48 h; series mostly up to 45.8 µM
Procedure, shortened: as §2

[9] = Quantitative High-Throughput drug screen in 47 multiple myeloma cell lines against the NCATS MIPE library collection: Karpas620_DSMZ cell viability assay (AID 1918959); conditions: Karpas620 myeloma viability, CellTiter-Glo ATP luminescence, 48 h; series mostly up to 45.8 µM; further: nearly all actives have a fitted effect of over 30% in size; further: potency means the concentration at half of the fitted maximal effect
Procedure, shortened: as §1

[10] = Quantitative High-Throughput drug screen in 47 multiple myeloma cell lines against the NCATS MIPE library collection: ARP1_JJKsccF8 cell viability assay (AID 1918928; further: nearly all actives have a fitted effect of over 40% in size; further: potency means the concentration at half of the fitted maximal effect); conditions: ARP1 myeloma cells viability, CellTiter-Glo ATP, 48 h; series mostly up to 45.8 µM
Procedure, shortened: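 500 cells/well; MIPE 4.0 library pinned in; 48 h, 37 °C, 5% CO2; CellTiter-Glo ATP luminescence. Controls: DMSO = 100% viability, medium only = 0%.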

[11] = biological target: Luciferin 4-monooxygenase (Photinus pyralis) (UniProt P08659); assay: Primary firefly luciferase (FLuc) qHTS assay for identification of artifact compounds. (AID 1845220); conditions: purified firefly luciferase, luminescence, 5 min; series mostly up to 54.1 µM; further: nearly all actives have a fitted effect of over 60% in size
Procedure, shortened: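 qHTS, 15 min compound preincubation with substrate (10 uM luciferin, 10 uM ATP) at RT, then 10 nM FLuc; 5 min; luminescence; % inhibition vs no-enzyme/DMSO controls, 4-parameter Hill fit.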

[12] = Primary fluorescence-based thiol-reactive (MSTI) qHTS assay for identification of artifact compounds. (AID 1845221); conditions: MSTI thiol-reactivity probe, 1 h; series mostly up to 53.8 µM; further: nearly all actives have a fitted effect of over 65% in size; further: potency means the concentration at half of the fitted maximal effect
Procedure, shortened: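 Probe: MSTI 4 uM, PBS pH 7.4, 2% DMSO. Incubation 1 h, RT, light-protected. Readout fluorescence 525/598 nm.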

[13] = Primary redox qHTS assay for identification of artifact compounds. (AID 1845223); conditions: Amplex Red/HRP redox cycling with DTT, fluorescence; series mostly up to 53.8 µM
Procedure, shortened: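 Redox-cycling detection via DTT (250 uM final) oxidation coupled to Amplex Red (25 uM)/HRP (250 mU/mL) in HBSS. 15 min preincubation plus 30 min after DTT, room temperature. Ex/Em 525/598 nm; 4-parameter Hill fit against DMSO and 10 uM DA3003.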

Measured: Potency

Oc1ccc2c3c1O[C@H]1c4[nH]c5c(c4C[C@@]4(O)[C@@H](C2)N(CC2CC2)CC[C@]314)C[C@@]1(O)[C@H]2Cc3ccc(O)c4c3[C@@]1(CCN2CC1CC1)[C@H]5O4
inactive: [1] | [2] | [3] | [4] | [5] | [6] | [7] | [8] | [9]

CCN1C[C@]2(OC(=O)c3ccccc3NC(C)=O)CC[C@H](OC)[C@@]34[C@H]5CC6[C@@H](OC)C[C@](O)(C(C[C@@H]23)[C@@H]14)[C@@]5(O)[C@@H]6OC
inactive: [2] | [3] | [4] | [5] | [6] | [7] | [10] | [9]

CCN(CC)C(=O)c1ccc(C2=CC3(CCNCC3)Oc3cccc(O)c32)cc1
inactive: [2] | [3] | [11] | [12] | [13] | [5] | [6] | [8] | [9]

C1CCC(NC2CCCCC2)CC1
inactive: [2] | [3]

COc1cc([C@@H]2c3cc4c(cc3[C@@H](O)C3COC(=O)C32)OCO4)cc(OC)c1O (some centres undefined)
inactive: [2] | [3]
active: [4] 0.0066 µM | [5] 0.0264 µM | [6] 0.0469 µM | [8] 0.0083 µM | [9] 0.0187 µM

CCc1c(C(=O)C(N)=O)c2c(OCC(=O)O)cccc2n1Cc1ccccc1
inactive: [2] | [3] | [11] | [13] | [4] | [5] | [6] | [8] | [9]

O=C(O)CNC(=O)c1c(O)c2ccccc2n(Cc2ccccc2)c1=O
inactive: [2] | [3] | [11] | [13] | [4] | [5] | [6] | [8] | [9]

CC[N+]1(CCOC(=O)C(O)(c2ccccc2)c2ccccc2)CCCCC1
inactive: [2] | [3]

COC1=C[C@@H]2[C@@H]3Cc4ccc(OC)c(O)c4[C@]2(CCN3C)CC1=O
active: [5] 3.32 µM | [7] 3.32 µM | [10] 26.4 µM | [8] 6.62 µM | [9] 20.9 µM
inactive: [2] | [3] | [11] | [12] | [13]

CC1(N2CCC(n3c([C@@H]4CCCNC4)nc4ccccc43)CC2)CCCCCCC1
active: [4] 23.5 µM | [5] 13.2 µM | [9] 9.35 µM
inactive: [2] | [3] | [11] | [12] | [13] | [6]

CSCC[C@@H](NC(=O)[C@@H](Cc1ccccc1)NC(=O)CNC(=O)CNC(=O)[C@@H](N)Cc1ccc(O)cc1)C(=O)O
inactive: [2] | [3] | [4] | [5] | [6] | [8]

CC(C)(C)NC[C@H](O)c1ccc(O)cc1Cl
inactive: [2] | [3] | [11] | [12] | [13]

CC(=O)Nc1ccc(OC[C@](C)(O)C(=O)Nc2ccc([N+](=O)[O-])c(C(F)(F)F)c2)cc1
inactive: [2] | [3] | [11] | [13] | [4] | [8] | [9]

Cc1c(C(=O)Nc2cccc(C(F)(F)F)c2)cc(-c2ccccc2)n1CCCN1CCOCC1
active: [4] 23.5 µM | [5] 16.6 µM | [6] 18.7 µM | [8] 5.9 µM | [9] 16.6 µM
inactive: [2] | [3] | [11] | [12] | [13]

CN[C@@H]1Cc2cccc3[nH]c(=O)n(c23)C1
inactive: [2] | [3] | [5] | [6] | [9]
active: [4] 11.8 µM

NC1=NC(=O)N2CC12 (centres undefined)
active: [5] 10.5 µM | [7] 13.2 µM | [8] 18.7 µM | [9] 9.35 µM
inactive: [2] | [3] | [4] | [6]

O=C(NCC1CCOCC1)c1cnc(Nc2ccc(Cl)cc2Cl)nc1C(F)(F)F
active: [4] 14.8 µM | [5] 7.43 µM | [9] 5.26 µM
inactive: [2] | [3] | [11] | [12] | [13] | [6]

CC(C)[C@]12O[C@H]1[C@@H]1O[C@]13[C@]1(O[C@H]1C[C@H]1C4=C(CC[C@@]13C)C(=O)OC4)[C@@H]2O
inactive: [2] | [3] | [11] | [12] | [13]

CN1CCN(c2ccc([N+](=O)[O-])c3no[n+]([O-])c23)CC1
inactive: [3] | [11] | [13]
active: [2] 18.3 µM | [12] 11.9 µM | [4] 20.9 µM | [5] 8.33 µM | [10] 9.35 µM | [8] 23.5 µM | [9] 20.9 µM

CCOP(=O)(OCC)C(C)NC(=O)N(CCCl)N=O (centres undefined)
inactive: [2] | [3] | [4] | [5] | [6] | [7] | [8] | [9]

O=C(Nc1ccncc1)C(=O)c1cn(Cc2ccc(Cl)cc2)c2ccccc12
inactive: [2] | [3]
active: [4] 0.0166 µM | [5] 0.0166 µM | [6] 3.72 µM | [10] 0.0743 µM | [8] 0.0418 µM

c1ccc2c(CN3CCNCC3)cccc2c1
inactive: [2] | [3] | [4] | [5] | [6] | [7] | [10] | [8] | [9]
